Test results published in PubChem BioAssay (NCI).
This is part of a sample that, as a whole, favours compounds with a hit. Of some 83,000 tested, about 20% had one in any assay.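 Single-dose data. Exposure time 48 hours. Values below 10 considered active.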 A number with no mark means an inactive call. Activity calls are given as the source filed them.

tested on: SNB-75 CNS; assay: NCI-60 one-dose screen, 48 h (100 = growth as untreated, 0 = no growth, -100 = all killed); settings: 10 µM
Procedure: Growth inhibition of the SNB-75 human tumor cell line is measured as a screen for anti-cancer activity. Cells are grown in 96 well plates and exposed to the test compound for 48 hours. Compounds are tested at a single concentration, which is 10^-5 M for most compounds. The reported endpoint is percent growth (GI% or GIPRCNT), where numbers from 0 - 100% represent growth inhibition, and numbers from -100% - 0 represent cell death. For example, a value of 40 represents 60% growth inhibition. A value of 0 means no net growth occurred over the course of the experiment. A value of -40 indicates 40% of cells at the beginning of the experiment died by the end of the experiment. A value of -100 means all cells are dead at the end of the experiment.
NCI-60 Human Tumor Cell Lines Screen was performed using the standard one-dose NCI protocol, which is described in more detail at https://dtp.cancer.gov/discovery_development/nci-60/default.htm.
Compounds with GIPRCNT values below 10 were considered active. Activity score was based on GIPRCNT using the following formula: […]
Score is 0 for GIPRCNT values of 100 or above, 50 for GIPRCNT values of 0, and 100 for GIPRCNT values of -100.

For `CCOC(=O)c1ccc(Nc2sc(C(=O)c3cccc([N+](=O)[O-])c3)c(N)c2C#N)cc1`, the growth was -6.96% (active).
With `Cc1cc(N2CCC(N3CCCC3)CC2)nc(/N=C(\N)Nc2ccc(Cl)c(Cl)c2)n1` the growth was -60.3% (active).

Point of comparison: `C#Cc1cccc(NC(=O)c2ccc(Cl)cc2Cl)c1`, growth 106%. Against it:
- O=C1C[C@H](c2ccccc2)[C@H](c2ccccc2)C1 — lower, 91.8%
- COc1cc(CN)ccc1O — lower, 88.8%
- Cc1cc(NC(=O)CSCC(=O)O)no1 — lower, 102%
- CCCCC(=O)c1ccc(OC)cc1 — lower, 101%
- O=C(/C(=N/O)c1ccccc1)c1ccccc1 — lower, 85.4%
- CCCCC(CC)COC(C)=O (stereo not given) — lower, 91.2%
- C[N+](C)=c1ccc2nc3c(cc(Nc4ccccc4)c4ccccc43)oc-2c1 — lower, 86.7%
- Clc1ccc(-c2nnc(-c3cccc4ccccc34)o2)cc1 — lower, 76.8%
- C1CNC(C2=NCCN2)=N1 — lower, 100%
- O=[N+]([O-])c1ccc(Sc2ccncn2)c([N+](=O)[O-])c1 — lower, 81.8%
- Nc1ncnc2[nH]ncc12 — lower, 33.3%
- CC1C(=O)c2ccccc2CC1C(=O)O (stereo not given) — lower, 82.2%
- O=C(CS)Nc1ccc2ccccc2c1 — higher, 112%
- CN(C)CCC(=O)c1ccc(O)cc1 — lower, 93.7%
- O=[N+]([O-])c1ccc(S(=O)(=O)NN=C2CCCCC2)cc1 — lower, 87.8%
- COc1nc(N)nc2c1ncn2C1OC(CO)CC1O (stereo not given) — lower, 89.7%
- COc1ccc(C2OC(N)=C(O)C2=O)cc1OC (stereo not given) — lower, 101%
- O=C(O)CCCCNC(=O)c1ccccc1 — lower, 103%
- CCOC(=O)C1OC1c1ccccc1 (stereo not given) — lower, 92%
- CC(=O)Cc1ccc(-c2ccccc2)cc1 — lower, 98.5%
- CC(C)=CC(=O)OC(=O)C=C(C)C — lower, 90.3%
- CCOC(=O)C(C#N)Cc1ccccc1 (stereo not given) — lower, 99.1%
- Cc1cc(C)cc(NCCC#N)c1 — lower, 94.6%
- O=C(O)/C=C/C(=O)NCc1ccccc1 — lower, 81.9%
- S=C1CCCCCN1 — lower, 89.1%
- O=C1OC[C@H]2[C@H](c3ccc(O)c(O)c3)c3cc(O)c(O)cc3C[C@H]12 — higher, 116%
- Nc1ccc(NC(=O)c2cccc(N)c2)cc1 — lower, 91.3%
- CC(=O)c1ccc(N=C(C#N)C2=C(O)c3ccccc3C2=O)cc1 — lower, 78.8%
- Cc1cccc(C(=O)N(C(C)C)C(C)C)c1 — lower, 95%
- O=C1Cc2ccccc2C(=O)O1 — lower, 95.8%
- O=C(N/N=C\c1cc(Br)cc(Br)c1O)N/N=C/c1cc(Br)cc(Br)c1O — lower, 49%
- O=S(=O)(Cc1ccccc1)c1ccccc1 — lower, 88.5%
- O=[N+]([O-])c1ccc(N=Nc2ccc(O)c3ccccc23)cc1 — lower, 68.8%
- OCC(O)C(O)C(O)C(O)/C=N/O (stereo not given) — lower, 96.1%
- CCS(=O)(=O)c1cc(=O)[nH]c(=O)[nH]1 — lower, 82.4%
- Cc1cc2ccccc2c(O)c1C#N — lower, 78.3%
- O=[N+]([O-])c1cccc2nsnc12 — lower, 96.7%
